According to PubChem BioAssay (NCATS):
Inconclusive results are not listed. Entries that show only a call come without a potency. Calls of active or inactive are those of the source. Calls come from the whole dose curve; as a rule, active = well fitted curve in the direction sought with a large enough effect; inconclusive = small, poorly fitted or top-dose-only effect, or another doubt; inactive = no such curve, though single readings can be large; an effect the other way counts as inactive or inconclusive.

How the values were obtained:
MKL-2 = test: qHTS assay to identify novel small-molecules to repurpose for Merkel cell carcinoma treatment (AID 1296009); conditions: MCC and control cell lines, CellTiter-Glo viability, 72 h; series mostly up to 46 µM; note: nearly all actives have a fitted effect of over 60% in size
Summary of the method: (§1)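 Viability readout: ATP luminescence (CellTiter-Glo) after 72 hr drug exposure at 37 degree celsius. Dose-response format was 8 points for NPC and 11 points for MIPE; data normalized to in-plate controls.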

UISO = test: as above; conditions: MCC and control cell lines, CellTiter-Glo viability, 72 h; series mostly up to 46 µM
Summary of the method: as §1

WaGa = test: as above; conditions: MCC and control cell lines, CellTiter-Glo viability, 72 h; series mostly up to 46 µM
Summary of the method: as §1

NIH3T3 = test: as above; conditions: MCC and control cell lines, CellTiter-Glo viability, 72 h; at 44.8 µM (top of the series) unless noted
Summary of the method: as §1

C33A = test: Primary qHTS to identify gynecologic anti-cancer compounds using libraries of approved drugs and bioactive compounds (AID 1345084); conditions: Gynecologic cancer cell panel viability, ATPlite luminescence, 48 h; series mostly up to 57.5 µM; note: nearly all actives have a fitted effect of over 55% in size
Summary of the method: (§2)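 Cytotoxicity screen measuring ATP content by luciferase luminescence. Each compound is applied at five concentrations for 48 h at 37 C with 5% CO2.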

CAOV3 = test: as above; conditions: Gynecologic cancer cell panel viability, ATPlite luminescence, 48 h; series mostly up to 57.5 µM
Summary of the method: as §2

CASKI = test: as above; conditions: Gynecologic cancer cell panel viability, ATPlite luminescence, 48 h; series mostly up to 57.5 µM
Summary of the method: as §2

Es-2 = test: as above; conditions: Gynecologic cancer cell panel viability, ATPlite luminescence, 48 h; series mostly up to 57.5 µM
Summary of the method: as §2

HeLa = test: as above; conditions: Gynecologic cancer cell panel viability, ATPlite luminescence, 48 h; series mostly up to 57.5 µM
Summary of the method: as §2

Hek293T = test: as above; conditions: Gynecologic cancer cell panel viability, ATPlite luminescence, 48 h, control line for the selectivity index; series mostly up to 57.5 µM
Summary of the method: as §2
Potency is the fitted concentration of half-maximal effect.

Row | Structure (SMILES) | Potency (MKL-2) | Potency (UISO) | Potency (WaGa) | outcome (NIH3T3) | Potency (C33A) | Potency (CAOV3) | Potency (CASKI) | Potency (Es-2) | Potency (HeLa) | Potency (Hek293T)
1 | C=C1C(=CC=C2CCC[C@]3(C)[C@@H]([C@H](C)C=C[C@H](C)C(C)C)CC[C@@H]23)C[C@@H](O)C[C@@H]1O | 0.332 µM (active) | 8.33 µM (active) | 0.118 µM (active) |  |  |  |  |  |  | 
2 | CC(C)c1ccccc1Cc1cc(C(=O)Nc2ccc(S(=O)(=O)c3ccccc3C(C)(C)C)cc2)c(O)c(O)c1O | inactive |  |  |  |  |  |  |  |  | 
3 | Cc1ccc(-c2ncn(-c3ccc(Nc4nccc(-c5cccc(N6CCOCC6)c5)n4)cc3)n2)cn1 | 0.0526 µM (active) |  |  |  |  |  |  |  |  | 
4 | COc1cc2ncn(-c3cc(OCc4ccccc4C(F)(F)F)c(C(N)=O)s3)c2cc1OC | inactive |  |  |  |  |  |  |  |  | 
5 | C[C@H]1C[C@@H]2[C@@H]([C@@H](O)C[C@@]3(C)[C@H]2CC[C@]3(O)C(=O)CO)[C@@]2(C)C=CC(=O)C=C12 | inactive | inactive | inactive | inactive |  |  |  |  |  | 
6 | CC(C)C[C@H](NC(=O)CNC(=O)c1cc(Cl)ccc1Cl)B(O)O | 0.264 µM (active) | 0.59 µM (active) | 0.296 µM (active) |  |  |  |  |  |  | 
7 | Nc1ccc(S(=O)(=O)Nc2ncccn2)cc1 | inactive | inactive | inactive | inactive |  |  |  |  |  | 
8 | Clc1cccc(-n2nnnc2NCc2ccccc2Oc2ccccn2)c1Cl | inactive | inactive | inactive | inactive | inactive | inactive | inactive | inactive | inactive | inactive
9 | COc1cc2ncnc(Nc3ccc(F)c(Cl)c3)c2cc1NC(=O)C=CCN1CCCCC1 | 3.72 µM (active) |  |  |  |  |  |  |  |  | 
10 | Cc1cnc(-c2cnc(NCCNc3ccc(C#N)cn3)nc2-c2ccc(Cl)cc2Cl)[nH]1 | inactive |  | inactive | inactive |  |  | inactive | inactive |  | inactive
11 | CC1COC2(CCN(c3nc(=O)c4cc(C(F)(F)F)cc([N+](=O)[O-])c4s3)CC2)O1 (centres undefined) | inactive | inactive | inactive | inactive | inactive | inactive | inactive | inactive | inactive | inactive
12 | Cn1c(CNc2ccc(C(=N)N)cc2)nc2cc(C(=O)N(CCC(=O)O)c3ccccn3)ccc21 | inactive | inactive | inactive | inactive [at 17.4 µM] | inactive |  | inactive | inactive | inactive | inactive
13 | CCCCCCCCCC(=O)N[C@@H](Cc1c[nH]c2ccccc12)C(=O)N[C@H](CC(N)=O)C(=O)N[C@@H](CC(=O)O)C(=O)N[C@@H]1C(=O)NCC(=O)N[C@@H](CCCN)C(=O)N[C@@H](CC(=O)O)C(=O)N[C@H](C)C(=O)N[C@@H](CC(=O)O)C(=O)NCC(=O)N[C@H](CO)C(=O)N[C@@H]([C@@H](C)CC(=O)O)C(=O)N[C@@H](CC(=O)c2ccccc2N)C(=O)O[C@@H]1C | inactive | inactive | inactive | inactive | inactive | inactive | inactive | inactive | inactive | inactive
14 | CNC(=O)c1ccc(N2C(=S)N(c3cnc(C#N)c(C(F)(F)F)c3)C(=O)C23CCC3)cc1F | 26.4 µM (active) |  | 9.35 µM (active) | inactive | inactive | inactive | inactive | inactive | inactive | inactive
15 | O=c1[nH]nc(Sc2ncc([N+](=O)[O-])s2)n1-c1ccc2c(c1)OCCO2 | 5.26 µM (active) | 7.43 µM (active) | 5.26 µM (active) |  |  |  |  |  |  | 
16 | Cc1ccc(NC(=O)C2(c3ccc4c(c3)OC(F)(F)O4)CC2)nc1-c1cccc(C(=O)O)c1 | 0.0264 µM (active) |  |  | inactive | inactive | inactive | inactive | inactive | inactive | inactive
17 | CC(=O)OCCN1C(=O)c2c(C)nc3ccc(S(=O)(=O)N4CCOCC4)cc3c2C1=O | inactive | inactive | inactive |  |  |  |  |  |  | 
18 | CCOc1ccccc1OCCNC(C)Cc1ccc(OC)c(S(N)(=O)=O)c1 (centres undefined) | inactive | inactive | inactive | inactive | inactive |  | inactive | inactive | inactive | inactive
19 | Cc1coc2c1C(=O)C(=O)c1c-2ccc2c1CCCC2(C)C | inactive | inactive | inactive | inactive | inactive |  | inactive | inactive |  | inactive
20 | C1=CCOCc2cc(ccc2OCCN2CCCC2)Nc2nccc(n2)-c2cccc(c2)OCC1 | 11.8 µM (active) | 11.8 µM (active) | 9.35 µM (active) |  |  |  |  |  |  | 
21 | C1Cc2[nH]nc(-c3nn[nH]n3)c2C1 | inactive | inactive | inactive | inactive | inactive | inactive | inactive | inactive | inactive | inactive
22 | COc1cc(C(C)C)c2c(c1)S(=O)(=O)N(COc1cc(=O)n3cccc(OCCN4CCCCC4)c3n1)C2=O | inactive | inactive | inactive | inactive |  |  |  |  |  | 
23 | CC(C)(C)OC(=O)Nc1ccc(-c2cc(C(=O)NCCCCCCC(=O)NO)no2)cc1 | 2.96 µM (active) | 10.5 µM (active) | 3.32 µM (active) |  |  |  |  |  |  | 
24 | O=C(O)c1ccc2c(c1)nc(Nc1cccc(Cl)c1)c1ccncc12 | 5.26 µM (active) | 4.18 µM (active) |  | inactive |  |  | 35.5 µM (active) |  |  | 
25 | CCCn1c(=O)c2[nH]c(-c3cnn(Cc4cccc(C(F)(F)F)c4)c3)nc2n(CC)c1=O | inactive | inactive | inactive | inactive | inactive |  | inactive | inactive | inactive | inactive

Row | Structure (SMILES) | Potency (MKL-2) | Potency (UISO) | Potency (WaGa) | outcome (NIH3T3) | Potency (C33A) | Potency (CAOV3) | Potency (CASKI) | Potency (Es-2) | Potency (HeLa) | Potency (Hek293T)
26 | N#Cc1c(O)c2c(-c3ccc(-c4ccccc4O)cc3)csc2[nH]c1=O | inactive | inactive | inactive | inactive | inactive | inactive | inactive | inactive | inactive | inactive
27 | CC(C)(C)c1cc(NC(=O)Nc2ccc(-c3cn4c(n3)sc3cc(OCCN5CCOCC5)ccc34)cc2)no1 | inactive | inactive | inactive | inactive | inactive |  | inactive | inactive | inactive | inactive
28 | O=C1CCC[C@@H]2[C@H]3CCC[N+]4([O-])CCC[C@@H](CN12)[C@@H]34 (some centres undefined) | inactive | inactive | inactive | inactive | inactive |  | inactive | inactive | inactive | inactive
29 | CC(C)(C)c1cc(C(C)(C)C)c(NC(=O)c2c[nH]c3ccccc3c2=O)cc1O | inactive | inactive | inactive | inactive |  |  |  |  |  | 
30 | Clc1ccc2ncc(-c3cccc(NC4CNC4)n3)n2c1 | inactive |  |  | inactive | inactive | inactive | inactive | inactive | inactive | inactive
31 | O=c1[nH]c(=O)n(C2CCCO2)cc1F (centres undefined) | inactive | inactive |  |  |  |  |  |  |  | 
32 | C=C1C(=CC=C2CCCC3(C)[C@@H]([C@H](C)C=CC=CC(O)(CC)CC)CC[C@@H]23)C[C@@H](O)C[C@@H]1O (some centres undefined) | 14.8 µM (active) | inactive | 11.8 µM (active) |  |  |  |  |  |  | 
33 | CC(=O)OCC(=O)[C@@]1(O)[C@H](C)C[C@H]2[C@@H]3C=C(C)C4=Cc5c(cnn5-c5ccccc5)C[C@]4(C)[C@@H]3[C@@H](O)C[C@@]21C | 7.43 µM (active) | inactive | inactive |  |  |  |  |  |  | 
34 | O=C(NC1CCNCC1)c1[nH]ncc1NC(=O)c1c(Cl)cccc1Cl | 0.833 µM (active) | 1.32 µM (active) |  |  |  |  |  |  |  | 
35 | Cc1cn2cc(C(=O)N(C)CCO)cc(N[C@@H]3CCOc4cccc(C)c43)c2n1 | inactive |  | inactive | inactive | inactive |  | inactive | inactive | inactive | inactive
36 | CN1c2cc(O)c(N=NC(N)=O)cc2CC1S(=O)(=O)O (centres undefined) | inactive | inactive | inactive | inactive |  |  |  |  |  | 
37 | Nc1nc(NCCNc2ncc(-n3ccnc3)c(-c3ccc(Cl)cc3Cl)n2)ccc1[N+](=O)[O-] | inactive | inactive | inactive | inactive |  |  | inactive | inactive |  | inactive
38 | COc1ccc(CC2SC(=O)NC2=O)cc1C(=O)NCc1ccc(C(F)(F)F)cc1 (centres undefined) | inactive | inactive | inactive |  |  |  |  |  |  | 
39 | CCN1CCN(Cc2ccc(-c3cc4c(N[C@H](C)c5ccccc5)ncnc4[nH]3)cc2)CC1 | 0.0132 µM (active) | 0.118 µM (active) | 0.0209 µM (active) |  |  |  |  |  |  | 
40 | CC1(C)O[C@@H]2C[C@@H]3[C@H]4C[C@@H](F)C5=CC(=O)C=C[C@]5(C)[C@@]4(F)[C@@H](O)C[C@]3(C)[C@]2(C(=O)CO)O1 | inactive | inactive | inactive |  |  |  |  |  |  | 
41 | CCOc1cc2ncc(C#N)c(Nc3ccc(F)c(Cl)c3)c2cc1NC(=O)C=CCN(C)C | 14.8 µM (active) | 2.64 µM (active) | 9.35 µM (active) |  |  |  |  |  |  | 
42 | Nc1nc(-c2nn(Cc3ccccc3F)c3ncccc23)nc(N)c1N1CCOCC1 | inactive | inactive | inactive |  |  |  |  |  |  | 
43 | O=C(C=Cc1cccnc1)NCCCCC1CCN(C(=O)c2ccccc2)CC1 | 0.0209 µM (active) | 0.0209 µM (active) | 0.0166 µM (active) |  |  |  |  |  |  | 
44 | Cc1ccc(CN2CCNCC2)cc1NC(=O)CNc1ccc(F)c(F)c1 | inactive | inactive | inactive |  | inactive |  | inactive | inactive | inactive | inactive
45 | CN(C)CC=CC(=O)Nc1cc2c(Nc3ccc(F)c(Cl)c3)ncnc2cc1O[C@H]1CCOC1 | 5.26 µM (active) | 14.8 µM (active) | 14.8 µM (active) |  |  |  |  |  |  | 
46 | CC(C)[C@H](C(=O)Nc1ccc(C(=O)NO)cc1)c1ccccc1 | 0.833 µM (active) | 3.32 µM (active) | 0.662 µM (active) |  |  |  |  |  |  | 
47 | Nc1ccccc1NC(=O)c1ccc(CNc2nccc(-c3cccnc3)n2)cc1 | 1.48 µM (active) | 2.35 µM (active) | 0.418 µM (active) |  | 6.31 µM (active) |  | 8.91 µM (active) | 4.47 µM (active) | 0.891 µM (active) | 
48 | CC(=O)SC[C@@H](C)C(=O)N1CCC[C@H]1C(=O)N[C@@H](Cc1ccccc1)C(=O)O | inactive | inactive | inactive |  | inactive | inactive | inactive | inactive | inactive | inactive
49 | CC=CC1=C(C(=O)O)N2C(=O)[C@H](NC(=O)[C@H](N)c3ccc(O)cc3)[C@@H]2SC1 | inactive | inactive | inactive |  |  |  |  |  |  | 
50 | COC(=O)C[C@](O)(CCCC(C)(C)O)C(=O)O[C@@H]1C(OC)=C[C@]23CCCN2CCc2cc4c(cc2[C@H]13)OCO4 | inactive | inactive | inactive |  |  |  |  |  |  | 
